miR122 inh: blocks miR-122 activity in Huh7 sensor cells; Huh7 miR-122 Renilla luciferase sensor, 48 h; neutral wells = 0, positive control = 100; activation (reporter increase), % at 12.5 µM; 340,000 tested, 0.3% active;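 active = mean replicate activation score at least 90 and every replicate individually at or above 90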;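 also: higher luciferase means less miR-122 activity so hits act as miR-122 inhibitors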
Env fusion inh: inhibitors of HIV Env-mediated cell fusion | HeLa-JRFL Env/CEM21 cell fusion, luciferase | 360,000 tested, 1.1% active | AID 651610 | inhibition, % at 12.3 µM;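 active = mean replicate inhibition score of at least 50 and every replicate individually at or above 50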;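 also: 0% = plate neutral controls and 100% = maraviroc near 300 nM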
EWS-Fli inh: blocks EWS/Fli oncoprotein-driven transcription; A673 NR0B1-luciferase reporter, viability-normalised; inhibition, % at 12.6 µM; 350,000 tested, 0.67% active; AID 651661;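 active = mean inhibition of at least 50% after viability correction, with every replicate also passing that limit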;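 also: firefly luciferase signal divided by Alamar Blue viability fluorescence both relative to DMSO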
PAX8 reporter: lowers PAX8-driven luciferase in RMG-I cells; RMG-I TPO-luciferase reporter, SteadyGlo, 24 h; 360,000 tested, 1.2% active; inhibition, % at 12.6 µM;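 active = mean replicate inhibition at least 60% with every replicate also reaching 60%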;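 also: luciferase light reporting Pax8 driven TPO promoter activity; plate controls were median of neutral control wells for no effect and mitoxantrone controls for full effect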
INS-1E GSIS act: primary screen for activators of insulin secretion dependent on glucose, INS-1E cells, GLuc reporter luminescence. INS-1E GLuc reporter insulin secretion, 2-3 h. activation, % at 16.6 µM. 370,000 tested, 0.61% active;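 active = lowest replicate activation of at least 40%, so every replicate reaches that level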;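 also: 0% = median of neutral control wells and 100% = median of IBMX positive control wells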
Statin myotox sup: suppressors of simvastatin-induced myotoxicity in C2C12 myotubes. ATP luminescence, 48 h; scaled: DMSO 0, geranylgeraniol control 100. rescue of ATP level, % at 7.49 µM. 330,000 tested, 0.78% active;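 active = mean ATP rescue above about 67%, or every replicate alone reaching that limit, limit read from the data, passing the limit was not always enough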;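 also: myotubes were challenged with 10 µM simvastatin during compound exposure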
The depositor's hits bear a star; ? = inconclusive; · = no result given; [ ] = dose if it differs, or a comment. Most compounds without a hit are left out; they make up all but 3.1% or so of the library.

SMILES	miR122 inh	Env fusion inh	EWS-Fli inh	PAX8 reporter	INS-1E GSIS act	Statin myotox sup
NC1=C(Cl)C(=O)c2ccccc2C1=O	·	-4	-14	-3	-6	·
COc1ccc2c3c([nH]c2c1)[C@H](CO)N(Cc1ccccc1)CC31CCN(S(C)(=O)=O)CC1	·	·	-9	·	-5	·
O=C(Cc1ccccc1)N1CC[C@H]2[C@H](CO)Nc3ccc(C4=CCCCC4)cc3[C@H]21	·	18[16.7 µM]	-3	82*	7	·
CC(=O)c1cccc(-c2ccnc3c2CC(C(=O)NCc2cccs2)O3)c1 (stereo not drawn)	10	-30	73*	?	-13	-52
COc1cc2c3c(c1)C1(C(=O)N3C(C)(C)C=C2C)C(C#N)=C(N)Oc2cc(C)oc(=O)c21 (stereo not drawn)	2	·	·	·	·	114*
COc1ccc(NC(=O)N(C)C[C@@H]2Oc3ccc(NS(=O)(=O)c4ccc(C)cc4)cc3CC(=O)N([C@H](C)CO)C[C@@H]2C)cc1	11[16.7 µM]	-4[16.7 µM]	-5	12	-7	17
COc1ccccc1CNc1ncc(-c2ccc(F)cc2)n1C	6	2	-4	1	16	9
O=S(=O)(NC[C@@H]1CC[C@@H]2[C@@H](CN2Cc2ccccc2C(F)(F)F)O1)c1ccccc1	·	13[16.7 µM]	-2	-25	·	·
C[C@@H]1CN([C@H](C)CO)C(=O)Cc2cc(NC(=O)Cc3ccccc3)ccc2O[C@@H]1CN(C)Cc1ccc(C(F)(F)F)cc1	-15[16.7 µM]	16[16.7 µM]	·	86*	-33	4
Cc1noc(C)c1S(=O)(=O)N(C)C[C@@H]1OCCCC[C@@H](C)Oc2ccc(NS(=O)(=O)c3ccc(Cl)cc3)cc2C(=O)N([C@@H](C)CO)C[C@H]1C	-7[16.7 µM]	11[16.7 µM]	6	25	-17	·
COc1cccc(C(=O)Nc2ccc3c(c2)C(=O)N(C)[C@@H]2CC[C@@H](CC(=O)NCC(F)(F)F)O[C@H]2CO3)c1	10[16.7 µM]	-12[16.7 µM]	0	-13	10	-3
CC(C)CCSc1nc2c(c(=O)[nH]c(=O)n2C)n1CCc1ccccc1	-3	·	·	·	·	·
O=C(CCN1CCN(c2ccccc2F)CC1)c1ccc(Br)cc1	-4	·	·	·	·	·
Nc1nc2c(s1)C(=O)CCC2	-4	·	·	·	6	91*
CC(=O)C(=Nc1ccccc1Cl)NNc1ccc(Cl)cc1	-2	-111	·	17	·	152*
C[C@H](CO)N1C[C@H](C)[C@@H](CN(C)S(=O)(=O)c2cccs2)Oc2ccc(NC(=O)Cc3ccccc3)cc2C1=O	-11	8	1	13	14	-9
CO[C@H]1CN(C)C(=O)c2cc(NC(=O)C3CC3)ccc2OC[C@@H](C)N(Cc2ccccc2)C[C@@H]1C	-3[16.7 µM]	·	13	·	-23	14
O=C(NNC(=O)C(c1ccccc1)c1ccccc1)c1ccccn1	·	74*	-3	51	-7	·
CCOc1cc(N2CCOCC2)c(OCC)cc1NC(=O)COC(=O)CCOc1ccc(C(C)(C)C)cc1	-2	-7	-2	4	8	-5
COc1ccc(N(C(=O)c2ccco2)S(=O)(=O)c2cc(OC)ccc2OC)cc1	25	·	·	·	·	104*
CC(C)CC#Cc1ccc2c(c1)O[C@H](CN(C)C(=O)C1CCCCC1)[C@@H](C)CN([C@H](C)CO)S2(=O)=O	41[16.7 µM]	-1[16.7 µM]	22	·	-4	-7
O=C1c2cccnc2C(Nc2cccc(F)c2)N1Cc1ccco1 (stereo not drawn)	13	-118	-14	-18	70*	·
C[C@@H]1CCCCO[C@H](CN(C)C(=O)Nc2ccc3c(c2)OCO3)[C@H](C)CN([C@@H](C)CO)C(=O)c2cc(NS(=O)(=O)c3ccc(F)cc3)ccc2O1	-10[16.7 µM]	9[16.7 µM]	-7	0	-11	92*
COc1cc(C2C3=C(COC3=O)Oc3cc4c(cc32)OCO4)cc(OC)c1O (stereo not drawn)	·	31	57*	90*	·	·
COc1ccc(-n2c(SCC(=O)N3CCCCC3)nc(O)cc2=O)cc1	-3	-7	·	·	12	120*
O=c1c2cc(F)ccc2sn1-c1ccccc1	-2	-42	9	-16	-3	-75
CO[C@H]1CN(C)C(=O)c2cc(NC(=O)NC3CCCC3)ccc2OC[C@@H](C)N(CC2CC2)C[C@H]1C	·	·	·	-9	4	·
C[C@@H]1CN([C@@H](C)CO)S(=O)(=O)c2ccc(C#CC3CC3)cc2O[C@H]1CN(C)C(=O)c1cnccn1	-15[16.7 µM]	-9[16.7 µM]	6	·	-1	-2

Source: PubChem BioAssay
